# Experimental data: PubChem BioAssay (NCI)
# About 83,000 compounds went through this panel and 20% of them were active in at least one assay; those are over-represented in the sample as a whole.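 A percent growth of 40 corresponds to 60% growth inhibition; 0 means no net growth; -100 means all cells died. Active threshold: below 10.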 The source made the active and inactive calls.
# System: HL-60(TB) leukemia
# Assay: NCI-60 one-dose screen, 48 h (100 = growth as untreated, 0 = no growth, -100 = all killed)
# Settings: 10 µM unless noted
row,SMILES,growth
1,Oc1ccc(Cc2ccc(O)c3ncccc23)c2cccnc12,5.77% (active)
2,CCOC(=O)CC1C(CNC(=O)NC)OC(n2cnc3c(NC(=O)Nc4ccccc4)ncnc32)C1O[Si](C)(C)C(C)(C)C (stereo not given),44.5% (inactive)
3,CCOc1ccc2c(c1)/C(=C\C=C\C1CC(C)C3CC(OCC)CCC3N1CC)CC(C)N2CC (stereo not given),-35.7% (active)
4,CN1CCN(c2nc(Nc3ccc(O)cc3)nc3ccccc23)CC1,61.4% (inactive)
5,COc1ccc(-c2ccc(O)c(C(=O)/C=C/c3cc(OC)c(OC)c(OC)c3)c2)cc1,54.5% (inactive)
6,COc1nc2c(cc1S(=O)(=O)c1ccccc1)CCc1c-2cnn1Cc1ccccc1,26.1% (inactive)
7,CCc1nc2cc(F)c(/C=C/C(=O)NO)cc2c(=O)n1CCc1ccccc1,0.13% (active)
8,CCCC(CCC)NCC(O)c1cc(-c2ccc(C(F)(F)F)cc2)nc(C(F)(F)F)c1 (stereo not given),-46.3% (active)
9,C#C[C@]1(O)CC[C@H]2[C@@H]3CC=C4c5sc(Nc6cc(F)ccc6F)nc5CC[C@]4(C)[C@H]3CC[C@@]21C,-1.19% (active)
10,CC(C)(C)[Si](C)(C)OC1[C@@H](CNC(=O)NC(=O)NC(N)=O)O[C@@H](n2cnc3c(NC(=O)Nc4ccccc4)ncnc32)[C@H]1O[Si](C)(C)C(C)(C)C (stereo not given in full),86.3% (inactive)
11,Cn1c(COC(=O)N2CCCCC2)nc2c(N3CCOCC3)nc(-c3ccccc3)nc21,-28% (active)
12,N#Cc1ccc(-c2csc(Nc3ccc4nc5n(c(=O)c4c3)CCC5)n2)cc1,103% (inactive)
13,COc1ccc(-c2oc(=O)ccc2-c2cc(OC)c(OC)c(OC)c2)cc1F,44.6% (inactive)
14,Cc1ccc(C23CCC(=O)N2CCc2cncn23)cc1 (stereo not given),95.7% (inactive)
15,CN(C)CCS(=O)(=O)CCN(C)C,110% (inactive)
16,CCOC(=O)C(C#N)C1CCCCC1 (stereo not given),67.5% (inactive)
17,COc1ccc(-c2cc(-c3ccc(OC)cc3)c3sc(=O)[nH]c3n2)cc1,84.7% (inactive)
18,C=C(C)[C@@H]1CC[C@]2(CNCCO)CC[C@]3(C)[C@H](CC[C@@H]4[C@@]5(C)CCC(N)[C@@](C)(CO)[C@@H]5CC[C@]43C)[C@@H]12 (stereo not given in full),-63.7% (active)
19,COC(=O)/C=C1/CCCCC1(C)C(=O)OC (stereo not given),102% (inactive)
20,COc1cc(N2C(=O)[C@H](c3ccccc3)C2c2ccc(SC)cc2)cc(OC)c1OC (stereo not given in full),-45.7% (active)

row,SMILES,growth
1,CCN1CCN(c2nc(C)cc(N(CCCNc3ccnc4cc(Cl)ccc34)Cc3ccc4c(c3)OCO4)n2)CC1,-60.4% (active)
2,O=C(O)CCCN1C(=O)NC2(C1=O)c1ccccc1-c1ccccc12,101% (inactive)
3,CCOC(=O)C1=C(C)NC(=O)NC1c1ccc(OCC(=O)N/N=C/c2ccc(Cl)cc2)cc1 (stereo not given),98.3% (inactive)
4,OCc1ccccc1F,135% (inactive)
5,CCCCCC(=O)Oc1ccc(/C(=C(/C)Cc2ccc(OC)cc2)c2ccc(OCCCN(C)C)cc2)cc1,62% (inactive)
6,O=[N+]([O-])c1ccc(C=C2C(Cl)=C(Cl)C(Cl)=C2Cl)cc1,34.2% (inactive)
7,Cc1cc(Cl)nc(N(CCCNc2ccnc3cc(Cl)ccc23)Cc2ccccn2)n1,12% (inactive)
8,COc1ccc(-c2nc(N)n(C(=S)Nc3ccccc3)n2)cc1,96.4% (inactive)
9,Cc1ccc(S(=O)(=O)Oc2ccc3c4c(c(=O)oc3c2)CCCCC4)cc1,20.4% (inactive)
10,COc1cc(/C=C/C(=O)c2ccc(F)cc2)ccc1OCCCCOc1ccc(/C=C/C(=O)c2c(C)nc3ccccc3c2C)cc1OC,79.8% (inactive)
11,CCCNc1nc(N(C)O)nc(N(C)O)n1,3.47% (active)
12,CN(C)CSc1nc2ccccc2s1,101% (inactive)
13,O=C1/C(=C/c2cccc(Br)c2)COc2ccc(O)cc21,-16.7% (active)
14,O=C(C(Br)C(Br)c1ccccc1)C(Br)C(Br)c1ccccc1 (stereo not given),-49.7% (active)
15,CCOC1=C(Cl)C(=O)C(OCC)=C(Cl)C1=O,52.3% (inactive)
16,Clc1cccc(Cl)c1Nc1ccc2nnc(-c3ccncc3)n2n1,88.7% (inactive)
17,COc1cc2nc(Cl)nc(Nc3cccc(C(=O)/C=C/c4ccc(Cl)cc4)c3)c2cc1OC,51.7% (inactive)
18,COc1ccc(C=C2c3ccccc3-c3ccccc32)cc1,23.6% (inactive)
19,COc1cc2ncnc(Oc3ccc(NC(=O)Nc4ccc(CN5CCOCC5)c(C(F)(F)F)c4)c4ccccc34)c2cc1OC,-23% (active)
20,COc1ccc(/C=C2\CN(Cc3cn(CCCNc4ccnc5cc(Cl)ccc45)nn3)C/C(=C\c3ccc(OC)cc3)C2=O)cc1,53.1% (inactive)
